Bioassay records as filed in PubChem.
Shown are actives, neighbours in structure and some others; about 7.5% of the full set was active somewhere.
ELG1 genotox – inducers of genotoxicity in HEK293T ELG1-luciferase cells. AID 504466. 330,000 compounds, 1.3% hits. HEK293T ELG1-luciferase reporter, luminescence, 16 h. Potency, µM (series often up to 46 µM), most hits filed as activators; note: nearly all actives have a fitted effect of over 60% in size
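Step 1: seed 2,000 HEK293T ELG1-luciferase cells per well. Step 2: add compound or DMSO, incubate 16 hr at 37 °C. Step 3: ONE-Glo, 30 min at room temperature, read luminescence.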
SMN2 splice up – SMN2 splice variant enhancement; HEK293 SMN2-luciferase splicing reporter, luminescence, 30-36 h; Potency, µM (series often up to 46.1 µM), hits mostly activators; AID 1458; 210,000 compounds, 2.8% hits; note: nearly all actives have a fitted effect of over 55% in size
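HEK293 cells carry an SMN2 […]–luciferase reporter in which exon 7 inclusion puts luciferase in frame. Cells were plated 10-12 h before compound addition, then incubated 30-36 h at 37C. ONE-Glo luminescence was read; sodium butyrate at 4.5 mM final served as control.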
KinaseGlo FLuc – Kinase-Glo luciferase inhibition (counter-screen); Q27757; Kinase-Glo luciferase, ATP luminescence, 8 min; Potency, µM (titrated, usually from 38.3 µM), usual class: inhibitors; 200,000 compounds, 0.28% hits; note: nearly all actives have a fitted effect of over 60% in size
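Inhibition of Kinase-Glo luciferase light generation was assessed at 10 uM ATP in pH 7.2 imidazole buffer, with luminescence measured after eight minutes at ambient temperature.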
NPC1 promoter act – activates the NPC1 promoter; Huh7 NPC1 promoter luciferase reporter, 24 h; Potency, µM (doses to about 9.22 µM), hits mostly activators; 320,000 compounds, 2.4% hits; AID 485313; note: nearly all actives have a fitted effect of over 60% in size
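Stable NPC1-promoter luciferase Huh7 line; cpd (DMSO) 24 h, 37 °C, 5% CO2; Amplite luciferase reagent 10 min RT; luminescence readout. qHTS format.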
FLuc counter – counter-screen for miR-21 project: firefly luciferase inhibitors or activators | purified FLuc, Km substrates, luminescence inhibition | 360,000 compounds, 6.9% hits | P08659 | AID 588342 | Potency, µM (series often up to 57.5 µM), hits mostly inhibitors; note: nearly all actives have a fitted effect of over 55% in size
Target sequence (P08659 whole entry, looked up): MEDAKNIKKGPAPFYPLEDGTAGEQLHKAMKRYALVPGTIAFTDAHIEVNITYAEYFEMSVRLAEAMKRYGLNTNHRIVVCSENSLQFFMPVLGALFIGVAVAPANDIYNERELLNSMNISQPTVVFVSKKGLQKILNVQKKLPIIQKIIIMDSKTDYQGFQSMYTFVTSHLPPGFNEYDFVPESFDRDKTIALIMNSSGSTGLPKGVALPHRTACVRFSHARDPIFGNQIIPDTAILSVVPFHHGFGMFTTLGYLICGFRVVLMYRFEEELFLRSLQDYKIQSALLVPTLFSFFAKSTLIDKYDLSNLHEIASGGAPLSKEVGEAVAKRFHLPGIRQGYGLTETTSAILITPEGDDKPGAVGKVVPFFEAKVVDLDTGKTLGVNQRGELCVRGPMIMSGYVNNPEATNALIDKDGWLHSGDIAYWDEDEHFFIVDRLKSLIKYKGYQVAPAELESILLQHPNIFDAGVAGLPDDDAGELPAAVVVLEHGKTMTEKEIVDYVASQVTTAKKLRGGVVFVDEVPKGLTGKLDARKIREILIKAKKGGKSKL
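Biochemical qHTS of compounds, final roughly 60 µM downward over six points, against 10 nM purified firefly luciferase using Km concentrations of substrates (10 uM D-luciferin, 10 uM ATP) in Tris acetate pH 7.5 buffer; luminescence output.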
Rab9 prom act – Rab9 promoter activation | Huh7 Rab9 promoter-luciferase reporter, luminescence, 24 h | 320,000 compounds, 2.8% hits | Potency, µM (highest dose often 9.22 µM), usual class: activators | AID 485297; note: nearly all actives have a fitted effect of over 60% in size
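Quantitative HTS format; Huh7 Rab9-luciferase reporter cells (1500/well) receive compound 2 h post-plating, incubate 24 h at 37 °C, then get luciferase reagent for 10 min before luminescence reading.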
A number is an active result; 0 = inactive; ? = inconclusive; - = no result shown; [ ] = dose if it differs, or a comment. Calls come from the whole dose curve; as a rule, active = well fitted curve in the direction sought with a large enough effect; inconclusive = small, poorly fitted or top-dose-only effect, or another doubt; inactive = no such curve, though single readings can be large; an effect the other way counts as inactive or inconclusive.

SMILES	ELG1 genotox	SMN2 splice up	KinaseGlo FLuc	NPC1 promoter act	FLuc counter	Rab9 prom act
CCC(=O)Nc1cc(NC(=O)CSc2ncc(-c3ccc(F)cc3)n2Cc2ccco2)ccc1C	18µM	0	0	2.8µM	12µM	?
O=C(Nc1nc2ccccc2[nH]1)c1cccc(Cl)c1	16µM	-	-	1µM	2.1µM	0.71µM
COc1ccc(N=Cc2c[nH][nH]c2=O)cc1	0	0	0	0	0	0[1.84 µM]
Cc1ccc2nc(NC(=O)COC(=O)c3ccco3)sc2c1	-	0	0	-	13µM	-
O=[N+]([O-])c1ccc2nc(/C=C/c3ccc(Cl)cc3)[nH]c2c1	0	0	0	?	5.4µM	?
N#Cc1ccc(N=c2ssnc2Cl)cc1	0	0	0	0	15µM	0
Nc1ccc(-n2ccnc2)cc1	0	0	0	0	0	0
O=C(Nc1ccc2nc(-c3cccnc3)[nH]c2c1)c1ccco1	0	0	0	0	?	0
COc1cc(Cl)c(NS(=O)(=O)c2ccc(-c3cnc(C4CC4)o3)cc2)c(OC)c1	-	-	-	-	0	-
Cc1ccc2c(c1)-c1nc3ccccc3cc1C2=NC1CCCCC1	?	6.3µM	0	?	11µM	3.5µM
COC(=O)/C=C/c1ccc2c(c1)OCO2	0	0	0	0	?	0
O=C(/C=C/c1ccccc1)NC1CC2CCC1C2 (stereo unspecified)	?	?	0	0	19µM	0
COc1ccc(C(=O)N2CCN(c3cccc(C)c3C)CC2)cc1S(=O)(=O)NC1CC1	0	-	-	0	0	0
O=C(NCCOc1ccccc1)c1cncc(Br)c1	16µM	0	0	?	?	?
Cc1ccc(NC(=O)C(Cc2ccccc2)N2Cc3ccccc3C2=O)cc1Cl (stereo unspecified)	-	-	-	-	0	-
COc1cc(C(=O)NCC(=O)NC(C)CCc2ccccc2)cc(OC)c1OC (stereo unspecified)	0	-	-	0	0	0
COc1ccccc1-n1cnc2cc(C(=O)NCc3ccco3)ccc21	0	0	0	0	0	0
O=c1c2c(nc3c(-c4ccc(Cl)cc4)c[nH]n13)CCCC2	0	0	0	0	0	0
CC(C)(C)C(=O)Nc1nnc(CCc2ccccc2)s1	?	-	-	3.98µM	12µM	5.62µM
COc1ccccc1NC(=O)COc1ccc(Br)cc1CO	0	0	0	0	0	0
Cc1cc(C)c(C)c(S(=O)(=O)N(C)CCc2ccccn2)c1C	0	-	-	-	-	-
CCOC(=O)N/N=C/c1cn(CCCOc2ccccc2)c2ccccc12	0	0	0	?	0	?
O=C1NC(=Nc2cccnc2)S/C1=C\c1cccc(F)c1	0	-	-	0	30µM	0
COC(=O)c1ccc(Sc2ccc(C)cc2)c(N)c1	0	0	0	0	19µM	0
O=C(CCN1C(=O)/C(=C/c2cccs2)SC1=S)Nc1ccc(O)cc1	0	-	-	0	0	0
SMILES	ELG1 genotox	SMN2 splice up	KinaseGlo FLuc	NPC1 promoter act	FLuc counter	Rab9 prom act
O=C(N/N=C/c1ccc(Br)cc1)c1ccc(F)cc1	?	13µM	0	?	6µM	0
CC(=O)c1cc2c(cc1NS(=O)(=O)c1ccccc1)OCO2	16µM	0	0	0	0	0
O=C(Nc1cccn2ncnc12)c1ccc(Cl)cc1	0	-	-	0	0	0
C/C(=N\NC(=O)COc1cccc(C)c1)c1ccc2ccccc2c1O	0	-	-	0	0	0
CCCN(C(=O)Cn1nc(Cc2ccncc2)c2ccccc2c1=O)c1ccccc1C	-	0	-	-	0	-
O=C(COC(=O)c1ccco1)Nc1ccc([N+](=O)[O-])cc1Cl	0	-	-	0	0	0
CCc1nnc(SCC(=O)Nc2ccc(N3CCOCC3)cc2)n1C	0	-	-	0	21.3µM	0
COc1cccc(/C=N/NC(=O)c2cc3c(OC)c(OC)ccc3[nH]2)c1OC	0	?	0	0	11µM	0
Nc1nc(-c2ccc3c(c2)OCCO3)cs1	20.6µM	15.8µM	0	3.55µM	9.53µM	3.55µM
Cc1ccc(Cc2nc(-c3ccncc3)no2)cc1	0	0	0	0	0	0
Cc1nc(CSc2ccc(Cl)cc2)cc(NCc2ccccc2)n1	0	0	0	0	0	0
O=C(O)/C=C/c1cn(-c2ccccc2)nc1-c1ccccc1	0	-	-	0	13µM	0
COc1ccc([N+](=O)[O-])cc1N	-	0	-	-	-	-
COc1ccc(-c2nc(Cn3c(SCc4cccc(Cl)c4)nc4ccncc43)c(C)o2)cc1	-	0	-	-	0	-
CCCOc1ccc(NC(=O)C2CC(=O)N/C(=N/N=C(\C)CCc3ccc4c(c3)OCO4)S2)cc1 (stereo unspecified)	0	0	0	0	0	0
N=c1oc2ccccc2cc1C(=O)Nc1ccccc1	0.82µM	-	-	0.501µM	0.757µM	1.26µM
CC(C)(C)n1ncc2c(=O)n(CC(=O)NCc3ccc(F)cc3)cnc21	4.1µM	8.9µM	0	0.5µM	4.3µM	0.35µM
Cc1nc(-c2cccc(NC(=O)COc3ccc(Cl)cc3)c2)cs1	0	-	-	0	13.5µM	0
Cc1c([N+](=O)[O-])cc(S(=O)(=O)Nc2ccc(-c3ccc(N4CCCC4)nn3)cc2)cc1[N+](=O)[O-]	0	-	-	0	19µM	0
Cc1cccc(OC(=O)c2ccc3nccnc3c2)c1	0	0	0	0	15.1µM	0
O=C(CCc1ccc(S(=O)(=O)N2CCOCC2)cc1)OCc1nc2ccccc2s1	?	0	0	0	21µM	0
Cc1ccc(NC(=O)NNC(=O)c2ccc3c(c2)NC(=O)C(C)(C)O3)cc1	0	-	-	?	0	0
Cc1ccc(/C=C/C(=O)Nc2ccc(N(C)C)cc2)o1	?	14µM	0	?	3µM	?
O=C(/C=C/c1ccccc1Br)c1ccc2c(c1)OCO2	0	-	-	0	12µM	0
COC(=O)c1cccc(NC(=O)Nc2ccc(Cl)cc2)c1	0	-	-	2.2µM	2.7µM	3.2µM
SMILES	ELG1 genotox	SMN2 splice up	KinaseGlo FLuc	NPC1 promoter act	FLuc counter	Rab9 prom act
CCCCC1=CC2=C(c3ccco3)C(=O)C(C)(OC(=O)c3ccc(Cl)nc3)C(=O)C2=CO1 (stereo unspecified)	-	0	0	-	-	-
CCN(CC)c1ccc(NC(=O)C(NS(=O)(=O)c2cccs2)C(C)C)c(C)c1 (stereo unspecified)	-	0	-	-	0	-
CC1CN(C(=O)c2ccncc2)CC(C)O1 (stereo unspecified)	0	0	0	?	0	0
O=C(O)c1cc(-c2ccco2)nc2ccccc12	0	0	0	0	21.3µM	0
COc1ccc(CCNC(=O)c2cc3c(=O)oc4ccc(C)cc4c3s2)cc1OC	-	0	-	-	0	-
CCn1c(C)nc2cc(C(=O)N/N=C/c3ccccc3C)ccc21	?	16µM	0	1.8µM	11µM	1.1µM
NC(=O)C1CC(=O)N(c2ccc(OCC(=O)Nc3ccccc3F)cc2)C1 (stereo unspecified)	?	-	-	?	17µM	2.2µM
COc1ccc(OC)c(-c2cc(C(=O)Nc3c(C)nn(Cc4ccc(C)cc4)c3C)no2)c1	-	0	-	-	0	-
CCn1c(SCC(=O)Nc2cccc(OC)c2)nc2c(c1=O)SCC2	0	-	-	0	0	0
COc1cc2c(-c3cccc(Cl)c3)nc3c(c(C)nn3-c3ccccc3)c2cc1OC	-	0	-	-	0	-
